What all share (assay): yeast three-hybrid, YBZ-1, SC-Leu-His + 0.5 mM 3-AT, 4 days
What all share (conditions): tags: N-Gal4 AD-HA kept; label: inside an RPR1-promoter hybrid RNA with tandem MS2 sites; ssRNA

Experiment [1] deals with PUM1 PUF domain R5-RGC (Homo sapiens, UniProt Q14671 828-1176, C1007R;R1008G;Q1011C). A digest of the protocol: (§1)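 The interaction score is the log change in variant frequency from input to selection. Scores were computed in log2 with a pseudocount of 1 for absent variants, using Illumina sequencing of PCR-amplified repeat regions. The input came from four days on SC-Leu and the selection from four days on SC-Leu-His + 0.5 mM 3-AT. The cells were strain YBZ-1 (LexA–MS2 coat fusion, HIS3 reporter) co-expressing Pumilio-1 PUF domain libraries and matching RNA elements from a centromeric plasmid.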

Experiment [2] deals with PUM1 PUF domain R5-RSP (Homo sapiens, UniProt Q14671 828-1176, C1007R;R1008S;Q1011P). The essentials: as §1
Experiment [3] concerns the target PUM1 PUF domain R7-GNR (Homo sapiens, UniProt Q14671 828-1176, S1079G;E1083R). The essentials:
as §1

For experiment [4], the target named is PUM1 PUF domain R5-IYM (Homo sapiens, UniProt Q14671 828-1176, C1007I;R1008Y;Q1011M). A digest of the protocol:
as §1

Experiment [5] deals with T1, PUM1 PUF domain R6-SHR (Homo sapiens, UniProt Q14671 828-1176, N1043S;Y1044H;Q1047R).
T1 sequence: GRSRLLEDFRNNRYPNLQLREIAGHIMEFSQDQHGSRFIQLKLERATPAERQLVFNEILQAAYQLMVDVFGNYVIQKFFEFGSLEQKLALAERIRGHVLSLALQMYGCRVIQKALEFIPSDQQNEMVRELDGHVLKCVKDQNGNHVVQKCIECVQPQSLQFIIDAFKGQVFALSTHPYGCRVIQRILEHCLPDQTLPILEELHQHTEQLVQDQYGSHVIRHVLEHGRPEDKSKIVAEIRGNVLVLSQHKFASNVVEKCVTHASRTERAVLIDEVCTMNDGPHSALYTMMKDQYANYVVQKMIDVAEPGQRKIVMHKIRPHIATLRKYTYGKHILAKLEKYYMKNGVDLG
The essentials:
as §1

Experiment [6] addresses PUM1 PUF domain R3-VRG (Homo sapiens, UniProt Q14671 828-1176, C935V;Q939G). The essentials:
as §1

For experiment [7], the target named is PUM1 PUF domain R3-DFV (Homo sapiens, UniProt Q14671 828-1176, C935D;R936F;Q939V). The essentials: as §1
Experiment [8] deals with PUM1 PUF domain R3-SCY (Homo sapiens, UniProt Q14671 828-1176, C935S;R936C;Q939Y). The essentials: as §1
The target of experiment [9] is T2, PUM1 PUF domain R6-DYQ (Homo sapiens, UniProt Q14671 828-1176, N1043D).
T2 sequence: T1 sequence with S216D, H217Y, R220Q
A digest of the protocol:
as §1

For experiment [10], the target named is T3, PUM1 PUF domain R6-VYR (Homo sapiens, UniProt Q14671 828-1176, N1043V;Q1047R).
T3 sequence: T1 sequence with S216V, H217Y
The essentials:
as §1

Numbering of substitutions follows the chain as printed.

For the sequence “GGCUAGAACUAGUGGAUCCCCCGGCGCCCGGCGGCUCGAGCCCGGGUAAGUGUUAAUAGUCUGCAUGCCGCCGGGCGCCAUGCCUGCAGGUCGACUCUAGAAAACAUG”, the binding signal was 3.22 log2 enrichment (interaction score) in experiment [1] and 1.1 log2 enrichment (interaction score) in [2].

On to “GGCUAGAACUAGUGGAUCCCCCGGCGCCCGGCGGCUCGAGCCCGGGUAAGUUUAAAUAGUCUGCAUGCCGCCGGGCGCCAUGCCUGCAGGUCGACUCUAGAAAACAUG”, for which the binding signal in experiment [3] is 2.05 log2 enrichment (interaction score).

As for “GGCUAGAACUAGUGGAUCCCCCGGCGCCCGGCGGCUCGAGCCCGGGUAAGUGUAAAUAGUCUGCAUGCCGCCGGGCGCCAUGCCUGCAGGUCGACUCUAGAAAACAUG”, the binding signal was 3.85 log2 enrichment (interaction score) in experiment [4]; 4.81 log2 enrichment (interaction score) in experiment [5]; 3.39 log2 enrichment (interaction score) in experiment [6]; 5.54 log2 enrichment (interaction score) in experiment [7]; 3.56 log2 enrichment (interaction score) in [8]; 6.54 log2 enrichment (interaction score) in experiment [9]. Further, the binding signal in experiment [10] was 2.97 log2 enrichment (interaction score).

In the case of “GGCUAGAACUAGUGGAUCCCCCGGCGCCCGGCGGCUCGAGCCCGGGUAAGUGUAAGUAGUCUGCAUGCCGCCGGGCGCCAUGCCUGCAGGUCGACUCUAGAAAACAUG”, the binding signal in experiment [6] was 0.46 log2 enrichment (interaction score).

As to “GGCUAGAACUAGUGGAUCCCCCGGCGCCCGGCGGCUCGAGCCCGGGUAAGUGAAAAUAGUCUGCAUGCCGCCGGGCGCCAUGCCUGCAGGUCGACUCUAGAAAACAUG”, the binding signal in experiment [10] was 6.09 log2 enrichment (interaction score).

With “GGCUAGAACUAGUGGAUCCCCCGGCGCCCGGCGGCUCGAGCCCGGGUAAGUGCAAAUAGUCUGCAUGCCGCCGGGCGCCAUGCCUGCAGGUCGACUCUAGAAAACAUG”, the binding signal in experiment [5] was 5.39 log2 enrichment (interaction score).

Consider “GGCUAGAACUAGUGGAUCCCCCGGCGCCCGGCGGCUCGAGCCCGGGUAAGUGUCAAUAGUCUGCAUGCCGCCGGGCGCCAUGCCUGCAGGUCGACUCUAGAAAACAUG”, for which the binding signal in experiment [1] was 1.32 log2 enrichment (interaction score); in experiment [2] it was 2.36 log2 enrichment (interaction score).
